In PubChem BioAssay (Tox21) one finds Potency and outcome data, which are given here for 15 compounds.

Test [1] can be described thus: qHTS assay to identify small molecule phospholipidosis (PLD) inducers (AID 1259344; active = well fitted curve in the direction sought with a large enough effect; an effect the other way counts as inactive or inconclusive). Summed up: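 HepG2 cells on collagen I, attached 4 h at 37 C, were co-treated with compound and LipidTOX Red dye for 24 h at 37 C, then fixed with paraformaldehyde plus Hoechst 33342 and imaged by high-content microscopy for phospholipid accumulation.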
The nature of test [2]: qHTS assay to identify small molecule agonists of the estrogen receptor beta (ER-beta) signaling pathway - cell viability counter screen (AID 1259380). Also: nearly all actives have a fitted effect of over 30% in size. Also: potency is read from the fitted curve at half-maximal effect. Put shortly: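 CellTiter-Glo read, 30 min RT, same wells as bla assay; cells ER-beta-UAS-bla HEK293T; 16 hr compound, 37C; medium 2% charcoal-stripped FBS.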
The nature of test [3]: qHTS assay to identify small molecule antagonists of the estrogen receptor beta (ER-beta) signaling pathway - cell viability counter screen (AID 1259382). Also: nearly all actives have a fitted effect of over 55% in size. Also: potency is read from the fitted curve at half-maximal effect. Put shortly: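 In this multiplexed counter screen, cells were seeded at 2,000 per well in medium with 2% charcoal-stripped FBS and incubated 6 hr before compound and 1nM final E2 were added. Sixteen hours later, ATP-based luminescence reported viability.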

Test [4] deals with Thyrotropin receptor (Homo sapiens) (UniProt P16473). The test can be described thus: qHTS assay to identify small molecule antagonists of the thyroid stimulating hormone receptor (TSHR) signaling pathway (AID 1259385; calls by dose curve; also: nearly all actives have a fitted effect of over 20% in size; also: potency is read from the fitted curve at half-maximal effect). Put shortly: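 TSHR-HEK293 cells were plated and held 18 h at 37C/5% CO2, then given compound plus Ro20-1724 and stimulated with TSH at 1.5 ng/mL final. After 30 min at room temperature, cAMP was detected with cAMP-d2/anti-cAMP-cryptate (1 h) by fluorescence.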
Thyrotropin receptor (Homo sapiens), sequence (P16473 whole entry, looked up): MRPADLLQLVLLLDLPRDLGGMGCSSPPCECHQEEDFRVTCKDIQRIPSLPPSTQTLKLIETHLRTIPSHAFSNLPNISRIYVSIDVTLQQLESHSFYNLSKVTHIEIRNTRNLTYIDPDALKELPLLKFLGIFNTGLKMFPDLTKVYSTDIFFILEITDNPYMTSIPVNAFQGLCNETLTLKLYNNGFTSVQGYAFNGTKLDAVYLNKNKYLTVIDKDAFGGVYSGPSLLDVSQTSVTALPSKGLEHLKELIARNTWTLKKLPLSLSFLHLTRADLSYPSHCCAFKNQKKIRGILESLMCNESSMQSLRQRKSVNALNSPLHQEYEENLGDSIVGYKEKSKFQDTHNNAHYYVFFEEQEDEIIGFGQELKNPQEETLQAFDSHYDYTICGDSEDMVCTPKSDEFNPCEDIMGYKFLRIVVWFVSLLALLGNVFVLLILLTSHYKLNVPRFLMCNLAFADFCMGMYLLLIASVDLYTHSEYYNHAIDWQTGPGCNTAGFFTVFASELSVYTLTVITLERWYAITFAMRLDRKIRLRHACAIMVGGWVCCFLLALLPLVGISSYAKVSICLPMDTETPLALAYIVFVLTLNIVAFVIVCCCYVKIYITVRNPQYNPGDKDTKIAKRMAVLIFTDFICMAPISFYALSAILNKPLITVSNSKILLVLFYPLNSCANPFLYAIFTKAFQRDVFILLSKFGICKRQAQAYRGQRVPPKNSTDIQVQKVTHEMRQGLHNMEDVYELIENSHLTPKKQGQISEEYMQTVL
(In qHTS, concentration-response curves come from the screen itself.)

A short description of test [5]: qHTS assay to identify small molecule HDAC inhibitors - cell viability counter screen (AID 1259365). Also: nearly all actives have a fitted effect of over 50% in size. Also: potency is read from the fitted curve at half-maximal effect. Put shortly:
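Counter screen in wild-type HCT-116 cells: compounds dissolved in DMSO are pin-transferred onto overnight-plated cells and left 2hr at 37C. ATP-based CellTiter-Glo luminescence then measures viable cells.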

The nature of test [6]: qHTS assay to identify small molecule antagonists of the sonic hedgehog signaling (Shh) pathway - cell viability counter screen (AID 1259367). Also: nearly all actives have a fitted effect of over 55% in size. Also: potency is read from the fitted curve at half-maximal effect. Put shortly:
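NIH/3T3-derived Gli1-Luc reporter cells (2,000 per well) rested 4 hr at 37 C, then received DMSO compounds plus conditioned medium. After 23 hr of treatment, CellTiter-Fluor was added for 1 hr at 37C and fluorescence read.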

Test [7] in a line: qHTS assay to identify small molecule agonists of the sonic hedgehog signaling (Shh) pathway (AID 1259368; calls by dose curve;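 also: NIH/3T3-derived 3T3Gli1-Luc cells carrying a stable Gli1-driven firefly luciferase reporter; series mostly up to about 92 µM; nearly all actives have a fitted effect of over 15% in size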). Summed up: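 A Gli1 transcriptional response element controlled firefly luciferase in 3T3Gli1-Luc cells. Compounds and a positive control were added 4 hr after plating, and cells were incubated a further 24 hr at 37 C before luminescence detection.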
Test [8] can be described thus: qHTS assay to identify small molecule antagonists of the sonic hedgehog signaling (Shh) pathway (AID 1259369; calls by dose curve; also: nearly all actives have a fitted effect of over 45% in size; also: potency is read from the fitted curve at half-maximal effect). Put shortly: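 For antagonist detection, the reporter line received test compounds together with conditioned medium, incubated 24hr at 37 C, 5% CO2, then luminescence was recorded following 30min room-temperature luciferase reagent incubation.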
The target of test [9] is Estrogen receptor beta (Homo sapiens) (UniProt Q92731). The test can be described thus: qHTS assay to identify small molecule agonists of the estrogen receptor beta (ER-beta) signaling pathway (AID 1259377; active = well fitted activation curve with a large enough effect in the signal ratio in the repeat runs, not every such curve was filed as active; the % refers to the signal ratio). Summed up: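 Agonist mode cell assay in GripTite HEK293T cells expressing an ER-beta fusion that drives beta-lactamase from an Upstream Activator Sequence; 16 hr compound exposure at 37C, then 2 h LiveBLAzer B/G FRET substrate at room temperature, fluorescence read-out.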
Estrogen receptor beta (Homo sapiens), sequence (Q92731 whole entry, looked up, the tested form may be a part): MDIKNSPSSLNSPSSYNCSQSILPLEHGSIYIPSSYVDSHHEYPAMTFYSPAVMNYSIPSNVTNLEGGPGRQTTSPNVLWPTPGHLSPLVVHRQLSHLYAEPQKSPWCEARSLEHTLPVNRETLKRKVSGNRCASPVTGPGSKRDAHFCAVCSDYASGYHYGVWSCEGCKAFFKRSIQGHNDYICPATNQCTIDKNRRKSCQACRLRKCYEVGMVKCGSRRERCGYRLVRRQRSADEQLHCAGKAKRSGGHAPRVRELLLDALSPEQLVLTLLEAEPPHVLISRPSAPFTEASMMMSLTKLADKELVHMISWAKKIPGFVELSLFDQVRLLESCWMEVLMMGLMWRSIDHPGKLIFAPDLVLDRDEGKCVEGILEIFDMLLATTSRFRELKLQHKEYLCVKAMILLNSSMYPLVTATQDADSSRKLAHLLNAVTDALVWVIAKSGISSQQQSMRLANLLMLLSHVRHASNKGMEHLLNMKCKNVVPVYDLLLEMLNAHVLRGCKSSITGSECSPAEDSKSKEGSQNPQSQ

Test [10] can be described thus: qHTS assay to identify small molecule agonists of the androgen receptor (AR) signaling pathway in the presence of an antagonist - cell viability counter screen (AID 1259379). Also: nearly all actives have a fitted effect of over 25% in size. Also: potency is read from the fitted curve at half-maximal effect. Put shortly:
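Seed MDA-kb2 at 3,000 cells/well; incubate 5 hr, 37C, 0% CO2. Add nilutamide to 3.0uM final, then pin compounds at 15 concentrations. Incubate 16 hr. Add CellTiter-Fluor at 15 hr, read fluorescence after 1 hr.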

A short description of test [11]: qHTS assay to identify small molecule agonists or antagonists of the thyroid stimulating hormone receptor (TSHR) signaling pathway - wild type cell line counter screen (AID 1259384; calls by dose curve). Summed up: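 Wild-type HEK293 cells were plated 18 h at 37 C/5% CO2, pin-dosed with compound plus Ro20-1724 medium, held 30 min at room temperature, then given cAMP-d2 and anti-cAMP-cryptate; fluorescence was read after 1 h. Fifteen concentrations, triplicate.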

Test [12] deals with Progesterone receptor (Homo sapiens) (UniProt P06401). The test can be described thus: qHTS assay to identify small molecule agonists of the progesterone receptor (PR) signaling pathway (AID 1346784; calls by dose curve; also: nearly all actives have a fitted effect of over 30% in size). Put shortly:
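Cells (PR-UAS-bla HEK 293T, GripTite) were plated in assay medium containing 2% charcoal-stripped FBS and incubated 6 hr. Test compounds in DMSO were added for 16 hr at 37C. FRET substrate was then loaded for 2 hr at room temperature before fluorescence reading.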

Test [13] can be described thus: qHTS assay to identify small molecule HDAC inhibitors (AID 1259364). Also: potency is read from the fitted curve at half-maximal effect.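 Also: wild-type HCT-116 cells with endogenous class I/II HDAC activity; nearly all actives have a fitted effect of over 45% in size.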 Put shortly: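 Read-out: luminescence of HDAC-Glo I/II reagent, 30 min RT, reflecting class I/II deacetylase activity in whole HCT-116 cells pre-exposed 2 h to DMSO-dissolved compounds.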
Test [14] can be described thus: qHTS assay to identify small molecule agonists of the sonic hedgehog signaling (Shh) pathway - cell viability counter screen (AID 1259366). Also: nearly all actives have a fitted effect of over 50% in size. Also: potency is read from the fitted curve at half-maximal effect. Summed up: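 Cells are plated at 2,000 per well and left 4hr at 37C, 5% CO2 before compound addition. After 23hr of treatment, CellTiter-Fluor reagent is added for 1hr at 37C and fluorescence is measured.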
Test [15] in a line: qHTS assay to identify small molecule agonists of the estrogen receptor alpha (ER-alpha) signaling pathway in the presence of an antagonist - cell viability counter screen (AID 1259386).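 Also: series mostly up to about 92 µM; cells exposed to compounds for 22 h at 37 °C before the viability read; nearly all actives have a fitted effect of over 30% in size.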 Summed up: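 Viability counter screen using VM7Luc4E2 (full-length ER-alpha, four ERE-luciferase). The cells were treated with compounds alongside ICI-182,780 10.0nM for 22hr, and live-cell protease fluorescence was quantified with CellTiter-Fluor.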

In test [16] the target is Estrogen receptor beta (Homo sapiens) (UniProt Q92731). Briefly: qHTS assay to identify small molecule antagonists of the estrogen receptor beta (ER-beta) signaling pathway (AID 1259378; active = well fitted inhibition curve with a large enough effect in the signal ratio in the repeat runs, not every such curve was filed as active; the % refers to the signal ratio). Summed up: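 ER-beta-UAS-bla HEK293T (GripTite) cells in 2% charcoal-stripped FBS medium were preincubated 6 hr at 37C, dosed with compound, then stimulated with 1 nM E2 (final) for 16 hr; beta-lactamase reporter read by B/G FRET fluorescence after 2 hr substrate loading.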

The target of test [17] is Estrogen receptor (Homo sapiens) (UniProt P03372). Briefly: qHTS assay to identify small molecule agonists of the estrogen receptor alpha (ER-alpha) signaling pathway in the presence of an antagonist (AID 1259383; calls by dose curve; also: top concentration of the series differs between compounds; nearly all actives have a fitted effect of over 15% in size). Summed up:
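Stably transfected VM7Luc4E2 reporter cells, kept 5 days in charcoal-stripped serum, received ICI-182,780 at 10.0nM final before compound addition. Following 22hr incubation at 37C and 5% CO2, luciferase signal was read by luminescence.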

Several values for one entry are separate records, joined by “and”; a condition that tells them apart may be missing. Equal entries are not always repeated. Records with an inconclusive call do not appear. The source holds several records for some structures; these can differ, active in one and inactive in another. Activity calls are given as the source filed them. Unless noted, calls follow the shape of the dose curve; as a rule, active = well fitted curve in the direction sought with a large enough effect in the repeat runs; inconclusive = weak or mixed curves; inactive = no such curve, though single readings can be large; an effect the other way counts as inactive or inconclusive.
% is scaled to controls: 0 for no effect and ±100 for the full control effect.

Progesterone receptor (Homo sapiens), sequence (P06401 whole entry, looked up): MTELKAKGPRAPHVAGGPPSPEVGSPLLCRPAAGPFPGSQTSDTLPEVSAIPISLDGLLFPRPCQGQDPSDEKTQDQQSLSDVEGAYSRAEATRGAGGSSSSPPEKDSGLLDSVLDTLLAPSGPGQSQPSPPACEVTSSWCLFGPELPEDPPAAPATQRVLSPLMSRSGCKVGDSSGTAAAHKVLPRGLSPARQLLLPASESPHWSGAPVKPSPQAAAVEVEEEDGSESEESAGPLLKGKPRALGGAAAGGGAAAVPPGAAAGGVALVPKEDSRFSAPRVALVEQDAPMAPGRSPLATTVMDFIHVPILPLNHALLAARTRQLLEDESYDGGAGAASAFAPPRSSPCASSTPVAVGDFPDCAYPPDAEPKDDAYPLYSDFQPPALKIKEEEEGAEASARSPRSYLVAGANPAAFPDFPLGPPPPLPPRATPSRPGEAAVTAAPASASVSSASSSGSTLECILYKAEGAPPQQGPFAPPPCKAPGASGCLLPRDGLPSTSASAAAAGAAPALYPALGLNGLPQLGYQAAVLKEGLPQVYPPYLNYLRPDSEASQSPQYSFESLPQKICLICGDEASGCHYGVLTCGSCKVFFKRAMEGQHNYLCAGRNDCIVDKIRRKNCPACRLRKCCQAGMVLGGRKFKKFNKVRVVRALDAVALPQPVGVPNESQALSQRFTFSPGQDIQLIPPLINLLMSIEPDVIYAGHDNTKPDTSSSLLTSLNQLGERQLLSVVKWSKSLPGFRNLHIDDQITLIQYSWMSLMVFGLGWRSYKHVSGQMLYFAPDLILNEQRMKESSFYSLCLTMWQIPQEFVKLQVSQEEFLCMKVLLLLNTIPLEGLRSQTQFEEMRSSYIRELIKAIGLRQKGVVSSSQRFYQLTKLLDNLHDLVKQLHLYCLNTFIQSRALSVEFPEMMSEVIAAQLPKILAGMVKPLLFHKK
Estrogen receptor (Homo sapiens), sequence (P03372 whole entry, looked up): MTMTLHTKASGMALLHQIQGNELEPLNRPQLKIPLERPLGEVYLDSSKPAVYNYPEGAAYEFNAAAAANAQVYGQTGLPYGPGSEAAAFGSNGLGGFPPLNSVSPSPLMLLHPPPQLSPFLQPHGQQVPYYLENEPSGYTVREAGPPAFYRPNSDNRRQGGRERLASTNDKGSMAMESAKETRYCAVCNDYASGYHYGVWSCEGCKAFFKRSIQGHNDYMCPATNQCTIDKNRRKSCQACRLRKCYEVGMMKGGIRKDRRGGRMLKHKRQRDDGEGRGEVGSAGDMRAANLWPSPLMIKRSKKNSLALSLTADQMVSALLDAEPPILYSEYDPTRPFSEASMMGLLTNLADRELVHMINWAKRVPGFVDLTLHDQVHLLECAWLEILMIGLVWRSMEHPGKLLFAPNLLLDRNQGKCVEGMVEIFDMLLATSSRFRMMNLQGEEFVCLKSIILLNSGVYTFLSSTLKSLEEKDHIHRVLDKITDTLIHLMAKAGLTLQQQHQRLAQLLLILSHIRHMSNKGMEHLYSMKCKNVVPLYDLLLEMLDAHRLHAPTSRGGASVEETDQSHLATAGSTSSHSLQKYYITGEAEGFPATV

For the compound `COc1ccc(CCN(C)CCCC(C#N)(c2ccc(OC)c(OC)c2)C(C)C)cc1OC` (stereo unspecified), the Potency entry in test [1], in test [2] and in test [3] was “inactive” throughout. Moreover, the Potency in test [4] was 43.2 µM (active).

As for `O=C(Cl)c1cccc(C(=O)Cl)c1`, the Potency entry in test [5], in [6], in test [7], in test [8], in test [10] and in [2] was “inactive” in each case. Also, the Potency result in test [3], in test [11], in test [4] and in test [12] was “inactive” each time. The call in test [9] was inactive.

As to `COc1ccc(CCN2CCC(Nc3nc4ccccc4n3Cc3ccc(F)cc3)CC2)cc1`, the Potency entry in test [13], in test [5], in test [7], in [11] and in [12] was “inactive” each time. In addition, the Potency was 1.11 µM (active) and 3.76 µM (active) in [14]; 1.4 µM (active) and 11.9 µM (active) in test [6]; 625 nM (active) and 3.35 µM (active) in test [8]; 17.6 µM (active) and 21.1 µM (active) in test [10]; 9.9 µM (active) and 23.7 µM (active) in test [2]; 9.9 µM (active) and 21.1 µM (active) in test [3]. Moreover, the Potency in [4] is 31.3 µM (active) and inactive.

As for `C[N+]1([O-])CCOCC1`, the Potency result in [5], in test [14], in test [6], in test [7], in test [8] and in test [10] was “inactive” in each case. Also, the Potency result in [2], in test [3], in test [11], in test [4], in test [15] and in test [12] was “inactive” throughout. Also, the compound was called inactive in test [9].

As for `O=S(=O)(O)c1ccc2nc(-c3ccccc3)[nH]c2c1`, the Potency result in test [1], in [6], in [7], in test [8], in test [10] and in test [11] was “inactive” throughout. Besides, the Potency entry in test [4] and in test [12] was “inactive” throughout. For the same compound, the Potency is 732 nM (active) and 668 nM (active) in [13]; 23.2 µM (active) in test [5]; 23.2 µM (active) in [2]; 32.7 µM (active) in test [3].

On to `CCC(=O)/C=C/C1C(C)=CCCC1(C)C` (stereo unspecified), for which the Potency result in [13], in [5], in test [14], in [6], in test [7] and in test [8] was “inactive” throughout. For the same compound, the Potency result in [16], in test [2], in test [3], in test [11], in test [4] and in test [12] was “inactive” in each case. In [9], the compound was called inactive.

With `CN(C)c1ccc(C(=C2C=CC(=[N+](C)C)C=C2)c2ccccc2)cc1`, the Potency entry in test [1], in test [7], in test [11] and in test [12] was “inactive” each time. The Potency is 24.3 µM (active) and inactive and 13.3 µM (active) in [13]; 61.1 µM (active) and inactive in test [5]; 4.73 µM (active) [middle of 4 runs] in test [14]; 2.98 µM (active) [middle of 4 runs] in test [6]; 172 nM (active) and 376 nM (active) and 237 nM (active) in test [8]; 5.31 µM (active) [middle of 4 runs] in test [2]. Also, the Potency in test [3] is 7.5 µM (active) [middle of 4 runs]; in test [4], 29.8 µM (active) and inactive.

Take `C/C=C/c1ccc(OCC)c(O)c1`: the Potency result in test [5], in test [6], in test [7], in test [8], in test [10] and in test [2] was “inactive” in each case. Also, the Potency entry in [3], in [11], in test [4], in test [15] and in test [12] was “inactive” in each case. Moreover, the call in [9] was inactive.

Regarding `CC(=O)OCC1=C(C(=O)O)N2C(=O)[C@@H](NC(=O)Cc3cccs3)[C@H]2SC1`, the Potency result in test [1], in test [5], in test [14], in [6], in test [7] and in [8] was “inactive” each time. The Potency result in [10], in test [2], in [3], in test [11], in test [4] and in test [15] was “inactive” in each case. The Potency entry in test [12] was “inactive”. Besides, the compound was called inactive in [9].

For `CC(C)(C)c1ccc(O)c(C(C)(C)C)c1`, the Potency entry in test [13], in test [7], in test [10], in [17], in test [11] and in test [4] was “inactive” each time. Further, the Potency entry in [15] and in test [12] was “inactive” in each case. Besides, the compound was called inactive in test [9]. Also, the Potency is 48.4 µM (active) and 54.5 µM (active) in test [2]; 60.9 µM (active) in test [3].

Consider `CC1=C(C=O)C(C)(C)CC=C1`, for which the Potency result in test [5], in [14], in [6], in [7], in test [10] and in test [2] was “inactive” in each case. For the same compound, the Potency result in [3], in test [11], in test [4], in [15] and in [12] was “inactive” in each case.

As for `CCCCCCCCCCCC[N+](C)(C)C`, the Potency result in test [13], in test [5], in test [7], in [11], in test [4] and in [12] was “inactive” each time. Besides, the Potency was 43.1 µM (active) and 61.1 µM (active) and 54.5 µM (active) in test [14]; 60.9 µM (active) and 61.1 µM (active) and 30.6 µM (active) in test [6]; 384 nM (active) and 24.3 nM (active) and 6.86 µM (active) in test [8]; 13.6 µM (active) and 9.69 µM (active) and 13.7 µM (active) in [10]; 60.9 µM (active) in [2]; 68.6 µM (active) in test [3].

Take `CCc1cc(C(C)(C)C)c(O)c(C(C)(C)C)c1`: the Potency result in test [5], in test [14], in test [6], in [7], in test [8] and in [2] was “inactive” in each case. Also, the Potency result in test [3], in [11], in test [4] and in test [12] was “inactive” throughout.

Turning to `CC1COc2c(N3CCN(C)CC3)c(F)cc3c(=O)c(C(=O)O)cn1c23` (stereo unspecified), the Potency result in test [1], in test [5], in test [6], in [7], in test [8] and in test [2] was “inactive” each time. Besides, the Potency result in test [3], in [11], in [4], in test [15] and in test [12] was “inactive” each time.

Turning to `O=C(O)CCc1ccccc1`, the Potency entry in [13], in test [5], in test [14], in test [6], in test [7] and in test [8] was “inactive” throughout. In addition, the Potency result in test [10], in test [2], in test [3], in test [11], in test [4] and in test [12] was “inactive” throughout. The compound was called inactive in test [9].
